The entries come from a sample that favours hits as a whole.
IDE exosite FP – displaces the probe from the exo-site of human IDE. purified IDE, FL-6b probe fluorescence polarization; active compounds read low. P14735. 6.3% of 17,000 active. z-score at 20 µM;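 active = z-score of -3 or lower, meaning strong loss of probe binding signal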;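 also: His-tagged human IDE residues 42-1019 made in E. coli with 30 nM FL-6b probe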
Numbers without * were called inactive.

`O=C(Nc1ccccc1F)N1CCCCN2[C@H](C1)[C@H](c1ccc(C3=CCCC3)cc1)[C@@H]2CO` gave IDE exosite FP 4.44.
`COc1ccc(-c2ccc([C@H]3[C@H](CO)N4C(=O)CN(C(=O)NC(C)C)C[C@@H]34)cc2)cc1` gave IDE exosite FP -3.83*.
`O=C(C1CCCC1)N1CC(=O)N2[C@H](C1)[C@H](c1ccc(-c3ccccc3F)cc1)[C@@H]2CO` gave IDE exosite FP -2.93.
For O=C(NCC1CC1)[C@H]1[C@H](CO)[C@H]2Cn3c(ccc(-c4cccnc4)c3=O)[C@H]2N1Cc1cocn1 the results were IDE exosite FP -0.584.
Screening CCC(=O)N1[C@H](CO)[C@H](c2ccccc2)[C@H]1CN(CC)C(=O)c1ccc(F)cc1 returned IDE exosite FP 2.18.
CCC(=O)N1[C@H](CNC(=O)CN(C)C)[C@@H](c2ccc(C3=CCCC3)cc2)[C@@H]1CO was read as IDE exosite FP 3.73.
`O=C(Cc1ccccn1)N1CC2(C1)[C@H](c1ccccc1)[C@H](CO)N2C(=O)c1ccncc1` gave IDE exosite FP -4.47*.
COc1cccc(C#Cc2ccc([C@H]3[C@@H](CO)N4C(=O)CN(C(=O)Cc5cccnc5)C[C@@H]34)cc2)c1 was read as IDE exosite FP -1.64.
Screening Cc1ccccc1-c1cnc2c(c1)C(=O)N([C@@H](C)CO)C[C@H](C)[C@@H](CN(C)Cc1ccccc1F)O2 returned IDE exosite FP -0.37.
Screening O=C(Nc1cc(F)ccc1F)N1CC(=O)N2[C@H](C1)[C@@H](c1ccc(-c3cccnc3)cc1)[C@@H]2CO returned IDE exosite FP -8.22*.
For COc1ccc2c3c(n(C)c2c1)[C@@H](CO)N(CC1CC1)CC31CCN(C(=O)NC2CCCC2)CC1 the results were IDE exosite FP -0.542.
CC(C)NC(=O)N1[C@@H]2CNC[C@H]1C2c1ccc(-c2cccc(C#N)c2)cc1 (stereo not given in full) was read as IDE exosite FP 3.93.
Screening Cc1cccc(-c2ccc([C@H]3[C@H]4CN(Cc5ccncc5)CCCCN4[C@H]3CO)cc2)c1 returned IDE exosite FP -5.02*.
Screening COCC#Cc1ccc([C@@H]2[C@@H](CO)N3C(=O)CN(C(=O)c4cccnc4)C[C@H]23)cc1 returned IDE exosite FP 4.01.
`O=C(c1cnccn1)N1CC(=O)N2[C@H](C1)[C@@H](c1ccc(-c3ccc(F)cc3)cc1)[C@@H]2CO` gave IDE exosite FP 4.35.
Screening CN1CCCCN2[C@H](CO)[C@H](c3ccc(C#CC4(O)CCCC4)cc3)[C@H]2C1 returned IDE exosite FP 3.52.
Screening O=C(Nc1cc(F)ccc1F)N1CCCCN2[C@@H](CO)[C@H](c3ccc(-c4cccnc4)cc3)[C@@H]2C1 returned IDE exosite FP 2.16.
COCC(=O)N1[C@H](C#N)[C@@H](c2ccccc2C2=CCCCC2)[C@H]1CO was read as IDE exosite FP -0.468.
COCC(=O)NC[C@@H]1N[C@@H](CO)[C@H]1c1ccc(-c2ccccc2F)cc1 was read as IDE exosite FP -3.81*.
`C[C@H]1COCc2cn(nn2)CCCC(=O)N1` gave IDE exosite FP 1.79.
CCC(=O)N1[C@@H](CO)[C@@H](c2ccccc2)C12CN(C(=O)c1ccncc1)C2 was read as IDE exosite FP 1.08.
O=C(c1ccc(F)cc1)N1CC(=O)N2[C@@H](CO)[C@H](c3ccc(C#CCC4CCCC4)cc3)[C@@H]2C1 was read as IDE exosite FP 0.643.
`CCCNC(=O)NC[C@H]1[C@H](c2ccc(C3=CCCCC3)cc2)[C@@H](CO)N1C(C)=O` gave IDE exosite FP 0.587.
For CCC(=O)N1CC(=O)N2[C@H](C1)[C@H](c1ccc(C#Cc3cccc(F)c3)cc1)[C@@H]2CO the results were IDE exosite FP -8.09*.
`CS(=O)(=O)N1CC(=O)N2[C@@H](CO)[C@@H](c3ccc(Br)cc3)[C@@H]2C1` gave IDE exosite FP -1.12.
`COc1ccc(NC(=O)N2CC(=O)N3[C@H](C2)[C@H](c2ccc(-c4ccccc4)cc2)[C@@H]3CO)cc1` gave IDE exosite FP 0.544.
Screening NCC[C@@H]1CC[C@@H](NS(=O)(=O)c2ccc(Cl)cc2)[C@@H](CO)O1 returned IDE exosite FP 2.86.
For N#C[C@H]1[C@@H](c2ccc(C#CC3CC3)cc2)[C@@H](CO)N1C(=O)Cc1ccccn1 the results were IDE exosite FP 3.9.
For COc1cccc(CN2[C@@H]3CNC[C@H]2[C@H]3c2ccc(-c3ccccc3OC)cc2)c1 the results were IDE exosite FP -3.38*.
N#C[C@@H]1[C@H](c2ccccc2)[C@H](CO)N1S(=O)(=O)c1ccc(-c2ccccc2)cc1 was read as IDE exosite FP 4.35.
CNC[C@@H]1OCCCC[C@H](C)Oc2ccc(NC(=O)Nc3ccc(OC)cc3)cc2C(=O)N([C@H](C)CO)C[C@H]1C was read as IDE exosite FP 0.954.
`COc1ccccc1-c1ccc(C2[C@H]3CNC[C@@H]2N3C(=O)Nc2ccccc2Cl)cc1` (stereo not given in full) gave IDE exosite FP -3.24*.
Screening CCS(=O)(=O)N1CC(=O)N2[C@@H](CO)[C@H](c3ccc(C#CC4CC4)cc3)[C@@H]2C1 returned IDE exosite FP 4.37.
`O=C1CN(S(=O)(=O)Cc2ccccc2)C[C@H]2[C@@H](c3ccc(C#Cc4ccccc4)cc3)[C@H](CO)N12` gave IDE exosite FP -2.48.
For O=C(Nc1ccc2c(c1)[C@@H]1C[C@@H](CC(=O)N3CCOCC3)O[C@@H](CO)[C@@H]1O2)Nc1ccccc1F the results were IDE exosite FP -1.39.
`c1ccc(CN2C[C@@H]3N[C@H](C2)C3c2ccc(-c3ccncc3)cc2)cc1` (stereo not given in full) gave IDE exosite FP 2.42.
Screening CCC(=O)N1CC(=O)N2[C@@H](CO)[C@H](c3ccc(C#CCc4ccccc4)cc3)[C@@H]2C1 returned IDE exosite FP -3.78*.
CCC(=O)N1CC(=O)N2[C@H](CO)[C@@H](c3ccc(C#CC(C)C)cc3)[C@H]2C1 was read as IDE exosite FP 1.02.
`COc1cccc(-c2ccc([C@@H]3[C@@H](CO)N4C(=O)CN(C(=O)NC(C)C)C[C@@H]34)cc2)c1` gave IDE exosite FP -14.4*.
Screening CN1c2ccc(-c3ccccc3)cc2[C@H]2[C@H](CCN2C(=O)NC2CCCCC2)[C@@H]1CO returned IDE exosite FP 0.0738.
CO[C@@H]1CN(C)C(=O)c2cc(NC(=O)c3ccc(Oc4ccccc4)cc3)ccc2OC[C@H](C)NC[C@H]1C was read as IDE exosite FP -7.56*.
For Cn1cnc(S(=O)(=O)N[C@H]2CC[C@@H](CC(=O)NCC3CCCCC3)O[C@H]2CO)c1 the results were IDE exosite FP 1.08.
For O=C(CC1CC1)N1CC2(C1)[C@@H](c1ccccc1)[C@H](CO)N2C(=O)c1ccccn1 the results were IDE exosite FP -0.564.
For COc1cccc(-c2ccc(C3[C@H]4CNC[C@@H]3N4Cc3cncnc3)cc2)c1 (stereo not given in full) the results were IDE exosite FP 1.89.
For CC(C)NC(=O)N1[C@H](CO)[C@H]2c3ccccc3N(C)C[C@H]21 the results were IDE exosite FP 3.61.
For O=C(C1CCC1)N1CC(=O)N2[C@@H](CO)[C@@H](c3ccc(C4=CCCCC4)cc3)[C@@H]2C1 the results were IDE exosite FP -3.87*.
For Cc1cccc(-c2ccc([C@@H]3[C@@H](CO)N4CCCCN(C(=O)NC(C)C)C[C@@H]34)cc2)c1 the results were IDE exosite FP -5.51*.

Bioassay records (PubChem BioAssay)
